Measured values from PubChem BioAssay AID1159580 (chemical genetic matrix, 2015).
Values joined by “and” are separate entries in the source; they are usually repeats but may differ in a detail not shown here. Identical values can stand only once. Out of some 5,500 compounds screened, about 2,000 (36%) were called active. Another 18% or so got no clear call; they are omitted. Rule as the data show it: active = normalized growth mostly below about 0.91 (no sharp cut-off); inconclusive = no clear call, values can overlap the other calls; inactive = mostly above about 0.92. Some of the results follow.

Test: chemical genetic growth profiling, strain panel (AID 1159580);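 also: tested at 20 µM; growth read once vehicle control cultures reached saturation at 30 °C; 1 = growth at the plate median or of vehicle wells; lower values mean less growth of the strain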
Conditions: S. cerevisiae deletion strains, growth OD
[1] = locus YAR019C, strain CDC15, stronger effect = lower value
[2] = locus YBL105C, strain PKC1, stronger effect = lower value
[3] = locus YBR135W, strain CKS1, stronger effect = lower value
[4] = locus YBR136W, strain MEC1, stronger effect = lower value
[5] = locus YBR160W, strain CDC28, stronger effect = lower value
[6] = locus YDL017W, strain CDC7, stronger effect = lower value
[7] = locus YDL028C, strain MPS1, stronger effect = lower value
[8] = locus YDL101C, strain DUN1, stronger effect = lower value
[9] = locus YDL108W, strain KIN28, stronger effect = lower value
[10] = locus YDL132W, strain cdc53, stronger effect = lower value
[11] = locus YDL214C, strain PRR2, stronger effect = lower value
[12] = locus YDR052C, strain DBF4, stronger effect = lower value
[13] = locus YDR054C, strain cdc34, stronger effect = lower value
[14] = locus YDR226W, strain ADK1, stronger effect = lower value
[15] = locus YDR477W, strain SNF1, stronger effect = lower value
[16] = locus YER123W, strain YCK3, stronger effect = lower value
[17] = locus YER133W, strain GLC7, stronger effect = lower value
[18] = locus YFL009W, strain cdc4, stronger effect = lower value
[19] = locus YFL029C, strain CAK1, stronger effect = lower value
[20] = locus YFR003C, strain YPI1, stronger effect = lower value
[21] = locus YFR019W, strain FAB1, stronger effect = lower value
[22] = locus YFR028C, strain CDC14, stronger effect = lower value
[23] = locus YGR040W, strain KSS1, stronger effect = lower value
[24] = locus YGR052W, strain FMP48, stronger effect = lower value
[25] = locus YGR092W, strain DBF2, stronger effect = lower value
[26] = locus YHR030C, strain SLT2, stronger effect = lower value
[27] = locus YHR079C, strain IRE1, stronger effect = lower value
[28] = locus YHR082C, strain KSP1, stronger effect = lower value
[29] = locus YHR205W, strain SCH9, stronger effect = lower value
[30] = locus YIL147C, strain SLN1, stronger effect = lower value
[31] = locus YJL095W, strain BCK1, stronger effect = lower value
[32] = locus YJL128C, strain PBS2, stronger effect = lower value
[33] = locus YJL157C, strain FAR1, stronger effect = lower value
[34] = locus YJR016C, strain ILV3, stronger effect = lower value
[35] = locus YJR066W, strain TOR1 (second series), stronger effect = lower value
[36] = locus YJR066W, strain TOR1, stronger effect = lower value
[37] = locus YKL048C, strain ELM1, stronger effect = lower value
[38] = locus YKL067W, strain YNK1, stronger effect = lower value
[39] = locus YKL101W, strain HSL1, stronger effect = lower value
[40] = locus YKL193C, strain SDS22, stronger effect = lower value
[41] = locus YKL203C, strain TOR2, stronger effect = lower value
[42] = locus YLR113W, strain HOG1, stronger effect = lower value
[43] = locus YLR133W, strain CKI1, stronger effect = lower value
[44] = locus YLR403W, strain SFP1, stronger effect = lower value
[45] = locus YML070W, strain DAK1, stronger effect = lower value
[46] = locus YMR001C, strain CDC5, stronger effect = lower value
[47] = locus YMR205C, strain PFK2 (second series), stronger effect = lower value
[48] = locus YMR277W, strain FCP1, stronger effect = lower value
[49] = locus YNL006W, strain LST8, stronger effect = lower value
[50] = locus YNL020C, strain ARK1, stronger effect = lower value
[51] = locus YNL161W, strain CBK1, stronger effect = lower value
[52] = locus YNL183C, strain NPR1, stronger effect = lower value
[53] = locus YNL207W, strain RIO2, stronger effect = lower value
[54] = locus YNL222W, strain SSU72, stronger effect = lower value
[55] = locus YNL307C, strain MCK1 (second series), stronger effect = lower value
[56] = locus YOL078W, strain AVO1, stronger effect = lower value
[57] = locus YOL136C, strain PFK27, stronger effect = lower value
[58] = locus YOR061W, strain CKA2, stronger effect = lower value
[59] = locus YOR119C, strain RIO1, stronger effect = lower value
[60] = locus YOR231W, strain MKK1, stronger effect = lower value
[61] = locus YOR329C, strain SCD5, stronger effect = lower value
[62] = locus YPL031C, strain PHO85, stronger effect = lower value
[63] = locus YPL153C, strain RAD53, stronger effect = lower value
[64] = locus YPL204W, strain HRR25, stronger effect = lower value
[65] = locus YPL209C, strain IPL1, stronger effect = lower value
[66] = locus YPL256C, strain CLN2, stronger effect = lower value
[67] = locus YPR025C, strain CCL1, stronger effect = lower value
[68] = locus YPR106W, strain ISR1, stronger effect = lower value
[69] = locus YPR111W, strain DBF20, stronger effect = lower value
[70] = strain NNK1, stronger effect = lower value
[71] = strain TSCII, stronger effect = lower value

SMILES: O=C(NCCSCc1ccco1)Nc1cc(Cl)cc(Cl)c1
- normalized growth (locus YAL013W, strain DEP1, stronger effect = lower value): 0.915 (active)
- normalized growth [1]: 0.958 (inactive)
- normalized growth [2]: 0.96 (inactive)
- normalized growth [3]: 0.954 (inactive)
- normalized growth [4]: 0.963 (inactive)
- normalized growth [5]: 0.957 (inactive)
- normalized growth (locus YBR229C, strain ROT2, stronger effect = lower value): 0.976 (inactive)
- normalized growth [6]: 0.956 (inactive)
- normalized growth [7]: 0.966 (inactive)
- normalized growth [8]: 0.97 (inactive) and 0.977 (inactive)
- normalized growth [9]: 0.958 (inactive)
- normalized growth [10]: 0.949 (inactive)
- normalized growth (locus YDL134C, strain PPH21, stronger effect = lower value): 0.724 (active)
- normalized growth [11]: 0.894 (inactive)
- normalized growth [12]: 0.972 (inactive)
- normalized growth [13]: 0.942 (inactive)
- normalized growth (locus YDR150W, strain NUM1, stronger effect = lower value): 0.908 (inactive)
- normalized growth [14]: 0.965 (inactive)
- normalized growth [15]: 0.885 (inactive)
- normalized growth (locus YEL061C, strain CIN8, stronger effect = lower value): 0.984 (inactive)
- normalized growth [16]: 0.842 (inactive)
- normalized growth [17]: 0.895 (inactive)
- normalized growth [18]: 0.956 (inactive)
- normalized growth [19]: 0.951 (inactive)
- normalized growth [20]: 0.962 (inactive)
- normalized growth [21]: 0.897 (inactive)
- normalized growth [22]: 0.956 (inactive)
- normalized growth [23]: 0.893 (inactive)
- normalized growth [24]: 0.967 (inactive)
- normalized growth (locus YGR078C, strain PAC10, stronger effect = lower value): 0.957 (inactive)
- normalized growth [25]: 0.914 (inactive)
- normalized growth [26]: 0.822 (inactive) and 0.683 (active)
- normalized growth [27]: 0.853 (inactive)
- normalized growth [28]: 0.866 (inactive)
- normalized growth (locus YHR087W, strain rtc3, stronger effect = lower value): 0.966 (inactive)
- normalized growth [29]: 0.86 (inactive)
- normalized growth [30]: 0.955 (inactive)
- normalized growth [31]: 0.815 (inactive)
- normalized growth [32]: 0.928 (inactive)
- normalized growth [33]: 0.893 (inactive)
- normalized growth [34]: 0.96 (inactive)
- normalized growth (locus YJR043C, strain POL32, stronger effect = lower value): 0.932 (inactive)
- normalized growth [35]: 0.946 (inactive)
- normalized growth [36]: 0.824 (inactive)
- normalized growth (locus YJR075W, strain HOC1, stronger effect = lower value): 0.958 (inactive)
- normalized growth [37]: 0.934 (inactive)
- normalized growth [38]: 0.898 (inactive)
- normalized growth [39]: 0.911 (inactive)
- normalized growth [40]: 0.942 (inactive)
- normalized growth [41]: 0.916 (inactive)
- normalized growth (locus YLR039C, strain RIC1, stronger effect = lower value): 0.769 (active)
- normalized growth (locus YLR058C, strain SHM2 (second series), stronger effect = lower value): 0.953 (inactive)
- normalized growth (locus YLR085C, strain ARP6, stronger effect = lower value): 0.865 (inactive)
- normalized growth [42]: 0.842 (active)
- normalized growth [43]: 0.893 (inactive)
- normalized growth (locus YLR262C, strain YPT6, stronger effect = lower value): 0.759 (active)
- normalized growth [44]: 0.868 (inactive)
- normalized growth [45]: 0.879 (inactive)
- normalized growth (locus YML094W, strain GIM5, stronger effect = lower value): 0.918 (inactive)
- normalized growth [46]: 0.954 (inactive)
- normalized growth [47]: 0.914 (inactive)
- normalized growth (locus YMR219W, strain ESC1, stronger effect = lower value): 0.976 (inactive)
- normalized growth (locus YMR263W, strain SAP30, stronger effect = lower value): 0.917 (inactive)
- normalized growth [48]: 0.952 (inactive)
- normalized growth [49]: 0.951 (inactive)
- normalized growth [50]: 0.879 (inactive)
- normalized growth (locus YNL153C, strain GIM3, stronger effect = lower value): 0.97 (inactive)
- normalized growth [51]: 0.96 (inactive)
- normalized growth [52]: 0.845 (inactive)
- normalized growth [53]: 0.943 (inactive)
- normalized growth [54]: 0.953 (inactive)
- normalized growth (locus YNL298W, strain CLA4 (second series), stronger effect = lower value): 0.879 (inactive)
- normalized growth [55]: 0.888 (inactive)
- normalized growth (locus YNL322C, strain KRE1, stronger effect = lower value): 0.96 (inactive)
- normalized growth (locus YNR030W, strain Alg12, stronger effect = lower value): 0.897 (inactive)
- normalized growth [56]: 0.948 (inactive)
- normalized growth [57]: 0.853 (inactive)
- normalized growth [58]: 0.9 (inactive)
- normalized growth [59]: 0.954 (inactive)
- normalized growth [60]: 0.863 (inactive)
- normalized growth [61]: 0.956 (inactive)
- normalized growth [62]: 0.872 (inactive)
- normalized growth (locus YPL055C, strain LGE1, stronger effect = lower value): 0.858 (inactive)
- normalized growth [63]: 0.894 (inactive)
- normalized growth [64]: 0.867 (inactive)
- normalized growth [65]: 0.958 (inactive)
- normalized growth (locus YPL241C, strain CIN2, stronger effect = lower value): 0.937 (inactive)
- normalized growth [66]: 0.818 (active)
- normalized growth [67]: 0.952 (inactive)
- normalized growth [68]: 0.959 (inactive)
- normalized growth [69]: 0.957 (inactive)
- normalized growth (locus YPR135W, strain CTF4, stronger effect = lower value): 0.841 (inactive)
- normalized growth [70]: 0.952 (inactive)
- normalized growth [71]: 0.954 (inactive)

SMILES: O=C(NCCSCc1cccc(C(F)(F)F)c1)Nc1cccc(C(F)(F)F)c1
- normalized growth [1]: 0.999 (inactive)
- normalized growth [2]: 1 (inactive)
- normalized growth [3]: 0.994 (inactive)
- normalized growth [4]: 0.998 (inactive)
- normalized growth [5]: 0.997 (inactive)
- normalized growth [6]: 1 (inactive)
- normalized growth [7]: 0.996 (inactive)
- normalized growth [8]: 1.01 (inactive)
- normalized growth [9]: 0.999 (inactive)
- normalized growth [10]: 0.99 (inactive)
- normalized growth [11]: 1.01 (inactive)
- normalized growth [12]: 1.01 (inactive)
- normalized growth [13]: 0.995 (inactive)
- normalized growth [14]: 1 (inactive)
- normalized growth [15]: 1.01 (inactive)
- normalized growth [16]: 1.02 (inactive)
- normalized growth [17]: 1.02 (inactive)
- normalized growth [18]: 0.992 (inactive)
- normalized growth [19]: 0.991 (inactive)
- normalized growth [20]: 1 (inactive)
- normalized growth [21]: 1 (inactive)
- normalized growth [22]: 0.997 (inactive)
- normalized growth [23]: 1 (inactive)
- normalized growth [24]: 1.18 (inactive)
- normalized growth [25]: 1 (inactive)
- normalized growth [26]: 1.15 (inactive)
- normalized growth [27]: 1.11 (inactive)
- normalized growth [28]: 1.18 (inactive)
- normalized growth [29]: 0.989 (inactive)
- normalized growth [30]: 1 (inactive)
- normalized growth [31]: 1.17 (inactive)
- normalized growth [32]: 0.954 (inactive)
- normalized growth [33]: 1.01 (inactive)
- normalized growth [34]: 1.01 (inactive)
- normalized growth [35]: 0.993 (inactive)
- normalized growth [36]: 1.21 (inactive)
- normalized growth [37]: 0.983 (inactive)
- normalized growth [38]: 1.01 (inactive)
- normalized growth [39]: 0.997 (inactive)
- normalized growth [40]: 1 (inactive)
- normalized growth [41]: 1.09 (inactive)
- normalized growth [42]: 1.07 (inactive)
- normalized growth [43]: 0.997 (inactive)
- normalized growth [44]: 0.999 (inactive)
- normalized growth [45]: 1.01 (inactive)
- normalized growth [46]: 0.996 (inactive)
- normalized growth [47]: 1.01 (inactive)
- normalized growth [48]: 0.999 (inactive)
- normalized growth [49]: 1 (inactive)
- normalized growth [50]: 0.988 (inactive)
- normalized growth [51]: 1 (inactive)
- normalized growth [52]: 1.15 (inactive)
- normalized growth [53]: 1.01 (inactive)
- normalized growth [54]: 0.998 (inactive)
- normalized growth [55]: 0.997 (inactive)
- normalized growth [56]: 0.995 (inactive)
- normalized growth [57]: 0.992 (inactive)
- normalized growth [58]: 0.986 (inactive)
- normalized growth [59]: 1.04 (inactive)
- normalized growth [60]: 1.1 (inactive)
- normalized growth [61]: 1 (inactive)
- normalized growth [62]: 1.01 (inactive)
- normalized growth [63]: 1.02 (inactive)
- normalized growth [64]: 1.01 (inactive)
- normalized growth [65]: 0.997 (inactive)
- normalized growth [66]: 1.11 (inactive)
- normalized growth [67]: 0.999 (inactive)
- normalized growth [68]: 0.992 (inactive)
- normalized growth [69]: 0.986 (inactive)
- normalized growth [70]: 0.994 (inactive)
- normalized growth [71]: 0.995 (inactive)
